# The sample as a whole holds a higher share of the strongest signals than the screen did.
# B1: FGF1 (Homo sapiens), P05230 (protein)
# chain: MAEGEITTFTALTEKFNLPPGNYKKPKLLYSNGGHFLRILPDGTVDGTRDRSDQHIQLQLSAESVGEVYIKSTETGQYLAMTDGLLYGSQTPNEECLFLERLEENHYNTYISKHAEKNWFVGLKKNGSCKRGPRTHYGQAILFLPLPASSED
# Columns and labels:
# Experiment in all cases: glycan array binding signal (z-score within array); higher = stronger binding
# Settings in all cases: glycan notation: IUPAC condensed, linker removed
# [1] = molecular target: Fuc(a1-2)Gal(b1-3)GlcNAc(b1-2)Man(a1-3)[Fuc(a1-2)Gal(b1-3)GlcNAc(b1-2)Man(a1-6)]Man(b1-4)GlcNAc(b1-4)[Fuc(a1-6)]GlcNAc
# In short: (§1)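 Glycan array data came from 3228 arrays in the Consortium for Functional Glycomics database, and only arrays with an available protein sequence were kept. Glycan names were put into IUPAC-condensed notation, and columns mapping to the same glycan were averaged. The binding signal is a within-array Z-score, averaged across arrays of one protein sequence run at different concentrations or buffers and across linkers. A negative Z-score can be read as non-binding.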
# [2] = molecular target: Fuc(a1-2)Gal(b1-3)[Fuc(a1-4)]GlcNAc(b1-2)Man(a1-3)[Fuc(a1-2)Gal(b1-3)[Fuc(a1-4)]GlcNAc(b1-2)Man(a1-3)]Man(b1-4)GlcNAc(b1-4)GlcNAc
# In short: as §1
# [3] = molecular target: Fuc(a1-2)Gal(b1-4)Glc
# In short: as §1
# [4] = molecular target: Fuc(a1-2)Gal(b1-4)GlcNAc(b1-3)GalNAc
# In short: as §1
# [5] = molecular target: Fuc(a1-2)Gal6S(b1-4)Glc
# In short: as §1
# [6] = molecular target: Fuc(a1-2)Gal6S(b1-4)Glc6S
# In short: as §1
# [7] = molecular target: Fuc(a1-2)[GalNAc(a1-3)]Gal(b1-4)GlcNAc(b1-3)GalNAc
# In short: as §1
# [8] = molecular target: Fuc(a1-3)[Gal(b1-4)]GlcNAc(b1-6)GalNAc
# In short: as §1
# [9] = molecular target: Fuc(a1-3)[Gal3S(b1-4)]GlcNAc6S
# In short: as §1
# [10] = molecular target: Gal(a1-3)Gal(b1-3)GlcNAc(b1-3)GalNAc
# In short: as §1
# [11] = molecular target: Gal(a1-3)Gal(b1-3)[Fuc(a1-4)]GlcNAc(b1-2)Man(a1-3)[Gal(a1-3)Gal(b1-3)[Fuc(a1-4)]GlcNAc(b1-2)Man(a1-6)]Man(b1-4)GlcNAc(b1-4)GlcNAc
# In short: as §1
# [12] = molecular target: Gal(a1-3)Gal(b1-4)GlcNAc(b1-3)GalNAc
# In short: as §1
# [13] = molecular target: Gal(a1-4)Gal(b1-4)GlcNAc
# In short: as §1
# [14] = molecular target: Gal(a1-4)Gal(b1-4)GlcNAc(b1-3)Gal(b1-4)Glc
# In short: as §1
# [15] = molecular target: Gal(b1-3)[Fuc(a1-4)]GlcNAc(b1-2)Man
# In short: as §1
# [16] = molecular target: Gal(b1-3)[Fuc(a1-4)]GlcNAc(b1-2)Man(a1-3)[Gal(b1-3)[Fuc(a1-4)]GlcNAc(b1-2)Man(a1-6)]Man(b1-4)GlcNAc(b1-4)[Fuc(a1-6)]GlcNAc
# In short: as §1
# [17] = molecular target: Gal(b1-4)GalNAc(a1-3)[Fuc(a1-2)]Gal(b1-4)GlcNAc
# In short: as §1
# [18] = molecular target: Gal(b1-4)GlcNAc
# In short: as §1
# [19] = molecular target: Gal(b1-4)GlcNAc(a1-6)Gal(b1-4)GlcNAc
# In short: as §1
# [20] = molecular target: Gal(b1-4)GlcNAc(b1-3)Gal(b1-4)GlcNAc(b1-3)Gal(b1-4)GlcNAc(b1-2)Man(a1-3)[Gal(b1-4)GlcNAc(b1-3)Gal(b1-4)GlcNAc(b1-3)Gal(b1-4)GlcNAc(b1-2)Man(a1-6)]Man(b1-4)GlcNAc(b1-4)[Fuc(a1-6)]GlcNAc
# In short: as §1
# [21] = molecular target: Gal(b1-4)GlcNAc(b1-3)Gal(b1-4)GlcNAc(b1-3)Gal(b1-4)GlcNAc(b1-3)Gal(b1-4)GlcNAc(b1-2)Man(a1-3)[Gal(b1-4)GlcNAc(b1-3)Gal(b1-4)GlcNAc(b1-3)Gal(b1-4)GlcNAc(b1-3)Gal(b1-4)GlcNAc(b1-2)Man(a1-6)]Man(b1-4)GlcNAc(b1-4)[Fuc(a1-6)]GlcNAc
# In short: as §1
# [22] = molecular target: Gal(b1-4)GlcNAc(b1-3)Gal(b1-4)GlcNAc(b1-3)[Gal(b1-4)GlcNAc(b1-3)Gal(b1-4)GlcNAc(b1-6)]GalNAc
# In short: as §1
# [23] = molecular target: Gal3S(b1-3)[Fuc(a1-4)]GlcNAc
# In short: as §1
# [24] = molecular target: Gal3S(b1-4)Glc
# In short: as §1
# [25] = molecular target: Gal3S6S(b1-4)GlcNAc6S
# In short: as §1
# [26] = molecular target: GalNAc(b1-4)GlcNAc(b1-2)Man(a1-3)[GalNAc(b1-4)GlcNAc(b1-2)Man(a1-6)]Man(b1-4)GlcNAc(b1-4)GlcNAc
# In short: as §1
# [27] = molecular target: GalNAc(b1-4)GlcNAc6S
# In short: as §1
# [28] = molecular target: GlcNAc(a1-4)Gal(b1-4)GalNAc
# In short: as §1
# [29] = molecular target: GlcNAc(a1-4)Gal(b1-4)GlcNAc(b1-3)Gal(b1-4)[Fuc(a1-3)]GlcNAc(b1-3)Gal(b1-4)[Fuc(a1-3)]GlcNAc
# In short: as §1
# [30] = molecular target: GlcNAc(b1-2)[GlcNAc(b1-4)]Man(a1-3)[GlcNAc(b1-4)][GlcNAc(b1-2)[GlcNAc(b1-6)]Man(a1-6)]Man(b1-4)GlcNAc(b1-4)GlcNAc
# In short: as §1
binder,measurement,setting,value
B1,glycan array binding signal (z-score),[1],0.366
same,glycan array binding signal (z-score),[2],2.84
same,glycan array binding signal (z-score),[3],-0.358
same,glycan array binding signal (z-score),[4],1.33
same,glycan array binding signal (z-score),[5],0.397
same,glycan array binding signal (z-score),[6],0.797
same,glycan array binding signal (z-score),[7],-0.242
same,glycan array binding signal (z-score),[8],1.04
same,glycan array binding signal (z-score),[9],1.09
same,glycan array binding signal (z-score),[10],0.646
same,glycan array binding signal (z-score),[11],3.56
same,glycan array binding signal (z-score),[12],-0.582
same,glycan array binding signal (z-score),[13],0.333
same,glycan array binding signal (z-score),[14],0.423
same,glycan array binding signal (z-score),[15],3.59
same,glycan array binding signal (z-score),[16],3.02
same,glycan array binding signal (z-score),[17],-0.949
same,glycan array binding signal (z-score),[18],-0.031
same,glycan array binding signal (z-score),[19],-0.827
same,glycan array binding signal (z-score),[20],2.98
same,glycan array binding signal (z-score),[21],1.05
same,glycan array binding signal (z-score),[22],1.64
same,glycan array binding signal (z-score),[23],3.14
same,glycan array binding signal (z-score),[24],-0.046
same,glycan array binding signal (z-score),[25],1.04
same,glycan array binding signal (z-score),[26],6.98
same,glycan array binding signal (z-score),[27],-0.848
same,glycan array binding signal (z-score),[28],0.705
same,glycan array binding signal (z-score),[29],1.24
same,glycan array binding signal (z-score),[30],-0.751

# Source: the supplement of paper PMC8728848
